Screens deposited in PubChem BioAssay by National Center for Advancing Translational Sciences (NCATS).
Only a selection was taken, and hits are over-represented in it overall.
Pf Dd2 growth: blocks in vitro growth of P. falciparum Dd2. P. falciparum Dd2 growth, SYBR Green, 72 h. Potency, µM (highest dose often 28.9 µM), inactives show top-dose activity, negative = inhibition, hits mostly inhibitors. actives 4.3% (n = 120,000); active means well fitted inhibition curve with a large enough effect;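 further: plate controls were DMSO vehicle for no effect and reference drug for full effect; nearly all actives have a fitted effect of over 65% in size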
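Infected erythrocytes (Dd2, 0.3% parasitemia, 2.5% hematocrit final) are added to compound in RPMI-1640/Albumax II medium, grown 72 h at 37C in low oxygen, then lysed with saponin/Triton-X containing SYBR Green and read by fluorescence.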
* hit, by the source's call; i = inactive; [ ] = another dose, or the depositor's remark. Potency means the concentration at half of the fitted maximal effect.

SMILES	Pf Dd2 growth
CNCCN1C(=O)CC[C@H]2CN(C(=O)CCc3ccsc3)CC[C@H]21	-24%
O=C(NCc1cccc(F)c1)N1CCC(N2CC3CC(C2)[C@H]2CCCC(=O)N2C3)CC1 (stereo partly specified)	i
CN(Cc1ccccc1)C(=O)C[C@@H]1CCNC[C@@H]1Cc1cc(CSc2ccccc2)on1	10µM*
O=C(c1ccc(C(F)(F)F)cc1)N1CCC(N2CCCS2(=O)=O)CC1	8%
COCCOC1CCOC2(CCN(C(=O)c3nn(C)c4ccccc34)CC2)C1 (stereo unspecified)	5.6µM*
CCn1c(CC2CCN(S(=O)(=O)c3cccc(C)c3)CC2)nn(C)c1=O	i
O=C(O)CC1(CC(=O)N2CC[C@H]3NC(=O)N(c4ccc(F)cc4)C(=O)[C@H]32)CCCC1	-3%[44.1 µM]
COc1ccc(CN2CCc3nc(C(=O)NCc4cccc(F)c4)oc3CC2)cc1	-3%[44.1 µM]
CCOCc1nc(C2CCCN(C(=O)c3cccc(F)c3)C2)no1 (stereo unspecified)	-11%
CN1CCN(C[C@@H]2CN(C(=O)C3(c4ccccc4)CC3)C[C@@H]2CO)CC1	-7%
CS(=O)(=O)N(C1CC1)C1CCOC2(CCN(C(=O)Cc3cccc(F)c3)CC2)C1 (stereo unspecified)	i
CCCC(=O)N1C[C@@H]2CCCN3CCC[C@@H]([C@H]23)[C@H]1CCCC(=O)NCC1CC1	-5%
Cc1ccc(C(=O)N2CCC(N3C(=O)CCC3C(=O)NCc3ccccc3)CC2)cc1 (stereo unspecified)	21%
Cc1nc(C2CCCN(C(=O)C(C)(C)N)C2)cc(N2CCCC2)n1 (stereo unspecified)	-18%
Cc1ccccc1-c1cc(C(=O)NCc2cccnc2)c2c(c1)N(C)CCO2	-11%[44.1 µM]
Cn1c(Cn2cccn2)nnc1C1CCCN(C(=O)Cc2cccnc2)C1 (stereo unspecified)	-11%
CC1CCCN(Cc2c(O)ccc3c(=O)c(-c4ccc(Cl)cc4)c(C(F)(F)F)oc23)C1 (stereo unspecified)	0.71µM*
CCn1c(-c2ccccc2)nn(CC(=O)NCCc2ccc(C)o2)c1=O	-9%
CCN(CC)C(=O)CC[C@H]1CNC(=O)[C@H]2NCC[C@H]2N1C	18%[44.1 µM]
CCOc1ccc(CCNC(=O)c2ccc(-n3c(C)cc4c3CCCC4)cc2)cc1OCC	7.9µM*
O=C1C(O)C2(CCCCC2)N1C1CCN(Cc2ccncc2F)CC1 (stereo unspecified)	-14%
NC(=O)N1CCCC(C(=O)N2CCN(c3nsc4ccccc34)CC2)C1 (stereo unspecified)	7%
Cc1cnc(CC2CCN(C(=O)CC3CCCC3)CC2)n1Cc1ccc(F)cc1	3.2µM*
O=C(c1ccc(-n2ccnc2)cc1)N1CCC(c2[nH]ncc2-c2ccccc2)CC1	-14%
O[C@H]1[C@H](NCc2ccncc2)[C@H]2CO[C@H](O2)[C@@H]1N1CCC(Cc2ccccc2)CC1	i
SMILES	Pf Dd2 growth
CCN(CC)CCNCc1ccc(-c2ccccc2)o1	3.2µM*
O=C(c1ccccc1)N1CCC(N2CCOC2=O)CC1	4%[44.1 µM]
O=C(c1ccc(C(F)(F)F)cc1)N1CCn2c(nn(-c3ccncc3)c2=O)C1	9%
Cc1ccccc1CC(=O)Nc1ccc2ncnc(N3CCCCC3)c2c1	i
C=CCC1(C(=O)O)CCCN(Cc2cnc(NCc3ccccc3)nc2)C1 (stereo unspecified)	7%
C[S+](=O)([O-])Nc1cccc(Nc2cnc3ccc(-c4ccccc4)nn23)c1	13µM*
CCc1nc2c(=O)n(CC(=O)N3CCN(c4cc(C)ccc4C)CC3)nc(C)c2s1	i
O=C1NCCCCCCN(C(=O)c2ccco2)[C@H]2CCCC[C@@H]12	-1%
COC[C@H]1CCCN1Cc1cn(-c2ccccc2)nc1-c1ccc(OC)cc1F	10µM*
COc1ccc(CN2CCC3(CC2)OC(=O)N(Cc2ccccc2C#N)C3(C)c2ccccc2)cc1O (stereo unspecified)	-16%
COCCOC1CN(C2CCN(Cc3ccncc3)CC2)C12CCCCC2 (stereo unspecified)	i
CC(=O)N1CCc2sc(C(=O)NCc3cccc(Cl)c3)cc2C1	i
CSc1cccc(NC(=O)Cn2cccc2-c2nc(-c3ccc4c(c3)OCO4)no2)c1	i
CCOC(=O)/C(C#N)=C/c1ccc(-c2ccccc2)o1	5%
CCOc1ccccc1NC(=O)C1=C(C)Nc2ncnn2C1c1cccs1 (stereo unspecified)	1%
CN1C[C@H](O)C[C@H]1c1nnc2n1CCN(C(=O)CCCc1ccccc1)CC2	-4%
COc1ccc(-c2nn(-c3ccccc3C)cc2CN2C[C@@H](C)O[C@@H](C)C2)cc1F	10µM*
COCc1cc(=O)n(CC(=O)Nc2ccccc2OC)c(N2CCOCC2)n1	-9%
O=C1NC2(CCCN(Cc3ccncc3)C2)COc2ccccc21 (stereo unspecified)	-21%[44.1 µM]
Cc1ccc(Cl)cc1N1CCN(C(=O)c2ccc(CS(=O)(=O)c3ccccc3C)o2)CC1	-21%
COc1cccc(CN2CCNC(=O)C2CC(=O)N2CCC(O)CC2)c1OC (stereo unspecified)	-9%
COc1ccc(CC(=O)N[C@H](C)c2c(-c3ccc(F)cc3)noc2C(=O)O)cc1	13%[44.1 µM]
COc1cccc(C(=O)N2C3CCCC2CC(=O)C3)c1	-13%[44.1 µM]
Nc1nc2c(s1)C(c1ccc(F)cc1F)CC(=O)N2 (stereo unspecified)	-15%
COC[C@H]1CCCN1Cc1cn(-c2ccccc2C)nc1-c1ccc(OC)c(F)c1	i
SMILES	Pf Dd2 growth
COc1ccc(N2CCOC3CCN(Cc4ccccn4)CC3C2=O)cc1 (stereo unspecified)	i
Cn1cc(CN2CCN(Cc3cccc(F)c3)CC2)ccc1=O	i
Cc1cn2nc(C(=O)NCc3cc(F)cc(F)c3)cc2c(=O)[nH]1	10%
CCc1nc2c(c(-c3ccc(Cl)cc3)n1)CN(Cc1cccc(OC)c1)CC2	10µM*
CCCCNC(=O)Cc1csc2nc(C)c(-c3cc(C)n(-c4cccc(C)c4)n3)c(=O)n12	i
COc1ccc(-c2cc(N3CCCC(NC(=O)c4cccc(C(F)(F)F)c4)C3)n[nH]2)cc1 (stereo unspecified)	1.3µM*
Cc1ccc(Cn2c(C3CCN(C(=O)c4ccc(C#N)cc4)CC3)n[nH]c2=O)cc1	i
Cc1cc(NC(=O)c2ccc3c(c2)N(C)C2CCCCCN2C3=O)ccc1Cl (stereo unspecified)	i
CCOc1cccc(C2Nc3ccccc3-c3cc(C)nn32)c1O (stereo unspecified)	1µM*
CCOC(=O)CCNC(=O)N1CCc2c(nc3cc(-c4ccccc4)[nH]n3c2=O)C1	i
Cc1oc2c(c1C(=O)NCCc1ccncc1)CN(C)CC2	-19%
COc1ccccc1NC(=O)CN1C(=O)CSc2ccc(S(=O)(=O)N3CCCC3)cc21	-16%
CCOC(=O)N1CCc2c(sc(NCc3sccc3C)c2C(=O)Nc2cc(Cl)ccc2OC)C1	-19%
COCC1CCCN(Cc2nc(C(c3ccccc3)c3ccccc3)no2)C1 (stereo unspecified)	11µM*
O=C(C1CCN(c2cnn(Cc3ccccc3)c(=O)c2)C1)N1CCc2ccccc2C1 (stereo unspecified)	-1%
O=c1c2ccccc2nc(/C=C/c2ccccc2)n1-c1ccccc1F	i
COc1ccccc1N1CCN(C(=O)c2cc3c(s2)-c2ccccc2OC3)CC1	28%
CCOC(=O)CCNC(=O)N1CCC(OC2CCN(Cc3ccccc3)CC2)CC1	37%
